The record followed here is PubChem BioAssay (NCI).

The panel holds about 83,000 compounds, 20% with a hit somewhere; the sample as a whole holds those more often.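 Negative percent growth values reflect cell death: -40 means 40% of the cells present at the start died, and -100 means all died.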 Activity calls are given as the source filed them. How the source made its calls: active means growth percent below 10; inactive means the rest.

This experiment has as its system KM12 colon. Put plainly: NCI-60 one-dose screen, 48 h (100 = growth as untreated, 0 = no growth, -100 = all killed). To be noted: 10 µM unless noted.
Turning to `O=[N+]([O-])c1cc([N+](=O)[O-])c(NN=C(c2ccc(O)cc2)c2ccc(O)cc2)cc1Cl`, the growth was -77.7% (active). The result for `Cc1cc(SC#N)ncn1` reads 104% (inactive); that for `O=C(N/N=C/c1c(Cl)cccc1Cl)c1cccc(Nc2ccnc(C(F)(F)F)c2)c1`, 108% (inactive); that for `O=[N+]([O-])c1cc([N+](=O)[O-])c(C(F)(F)F)cc1NN=C(c1ccc(O)cc1)c1ccc(O)cc1`, 84% (inactive). With `N/C(=N\c1nc2ccccc2[nH]1)NC(=O)Cc1cccc2ccccc12`, the growth was 82% (inactive). For the compound `CCN(CC)CCCC(C)Nc1ccnc2cc(Cl)c(SCc3ccccc3)cc12` (configuration not stated), the growth was -32.4% (active).

For `O=C(Oc1ccc(Cl)cc1[N+](=O)[O-])Oc1ccc(Cl)cc1[N+](=O)[O-]`, the growth was 106% (inactive). As to `C[C@@H](NC(=O)[C@@H](CC(=O)N1CCC(N2CCCCC2)CC1)N1C(=O)[C@@H](N2C(=O)OC[C@@H]2c2ccccc2)[C@H]1/C=C/c1cccc(Cl)c1)c1ccccc1`, the growth was 71.3% (inactive). The result for `COc1ccc2c3ccnc(C(F)(F)F)c3n(CCCCN)c2c1` reads 54.8% (inactive); that for `CCOC(=O)c1c[nH]c2cc(OCC3CC3)c(OCC3CC3)cc2c1=O`, 95.7% (inactive). Consider `COc1ccc(-c2nc3ccccn3c2/C=C/C(=O)c2cc(OC)c(OC)c(OC)c2)cc1OC`, for which the growth is 3.9% (active). Regarding `NC(=S)Cc1ccccc1`, the growth was 101% (inactive). Under `CC(C)C1=NOC(=O)C1=Cc1cn(-c2ccccc2)nc1-c1cccc([N+](=O)[O-])c1` stands 87% (inactive); under `O=c1c2c3c(sc2n2cnnc2n1Cc1ccccc1)CCCC3`, 113% (inactive).

As for `COc1cc(C)cc2oc3oc(=O)c(C(=O)c4cc5cc(Br)ccc5o4)cc3c(=O)c12`, the growth is 107% (inactive). For `COc1ccc(OC)c([N+](=O)[O-])c1C(=O)CNC(C)=O`, the growth is 106% (inactive). Under `COc1cc(C(=O)/C=C/c2c(-c3ccc(F)cc3)nc3sccn23)cc(OC)c1OC` stands -12.1% (active). On to `CC(C)c1ccc(C(=O)Nc2nc3ccc(O)cc3s2)cc1`, for which the growth is 15.7% (inactive). The result for `C=C(C)C1CCC2(C(=O)O)CCC3(C)C(CCC4C5(C)CCC(OC(=O)NCc6ccccc6)C(C)(C)C5CCC43C)C12` (configuration not stated) reads 28.1% (inactive); that for `CCOC(=O)c1ccc2nc(-c3c(C)nn(-c4ccccc4)c3N3CCOCC3)[nH]c2c1`, 96.9% (inactive). Under `Nc1nc(SCc2cccc([N+](=O)[O-])c2)c2[nH]cnc2n1` stands 99.8% (inactive); under `CCCC[C@@H](C=O)NC(=O)[C@H](CC(C)C)NC(=O)[C@H](CC(C)C)NC(=O)OCc1ccccc1`, -51.4% (active); under `O=C(N/N=C/c1ccc([N+](=O)[O-])cc1)c1ccc(Br)o1`, 126% (inactive). For `NC1=NC(=O)NC1(c1ccccc1)c1ccccc1`, the growth is 103% (inactive). Turning to `CSc1nc2sc3cc(Cl)c(Cl)cc3n2c(=N)c1C#N`, the growth was 98.9% (inactive). In the case of `Cn1c(=O)c(C#N)c(-c2ccco2)n2c(S(=O)(=O)Cc3ccccc3)nnc12`, the growth is 93.7% (inactive). The result for `Nc1ccc2c(c1)Cc1cc(NC(=O)C(F)(F)F)ccc1-2` reads 97.7% (inactive). On to `NC(=O)c1c(NC(=O)COC(=O)Cc2ccccc2F)sc2c1CCC2`, for which the growth is 105% (inactive). Under `Cc1cccc([N+](=O)[O-])c1I` stands 112% (inactive); under `COc1ccc2nc3ccccc3c(NCCNCCO)c2c1`, -30.5% (active); under `Cc1cc(NN=C(c2ccc(O)cc2)c2ccc(O)cc2)c([N+](=O)[O-])cc1[N+](=O)[O-]`, 37.7% (inactive).

For `N#Cc1c(Cl)nc(SCC2CO2)nc1-c1ccccc1` (configuration not stated), the growth is 110% (inactive).

Take `CCCCCCCCCCCCCCNC(=O)Nc1ccc(Cl)c(Cl)c1`: the growth was 35.8% (inactive).

`O=C1NC(=O)c2cc([N+](=O)[O-])cc3cccc1c23`: the growth is 105% (inactive). Turning to `CCN(CC)CCSC(=O)C(O)(c1ccccc1)C1CCCC1` (configuration not stated), the growth was 79.4% (inactive). For `CCC(Br)(CC)C(=O)c1ccc(OCC(=O)O)c(Cl)c1Cl`, the growth was 103% (inactive). For `COc1ccc(C2CC(c3cc(OC)c(OC)c(OC)c3)=NN2C(C)=O)cc1OCC(=O)Nc1nc2ccc(C(F)(F)F)cc2s1` (configuration not stated), the growth is 64.5% (inactive).
